PGK inhibitor – blocks T. brucei phosphoglycerate kinase; P07378; PGK/GAPDH coupled, Kinase-Glo luminescence, 60 min; Potency, µM (doses to about 57.5 µM), for the others: top-dose activity change, negative = inhibition, actives largely listed as inhibitors; 380,000 compounds, 0.043% hits; AID 602233; also: % is scaled to controls: 0 for no effect and ±100 for the full control effect; nearly all actives have a fitted effect of over 60% in size
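Luminescent ATP detection (Kinase-Glo Plus) follows a 60-minute room-temperature incubation, with wells lacking PGK as controls. Buffer: 100 mM TEA (pH 7.6), 5 mM MgCl2, 0.01% Tween-20. Coupling enzyme GAPDH (100 nM final) supplies unstable 1,3-BPG in-well.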
Pol eta inh – blocks human DNA polymerase eta activity | Q9Y253 | recombinant Pol eta, fluorescent DNA replication assay | Potency, µM (series often up to 114 µM), without a hit: at the highest dose activity change, negative = inhibition, most hits filed as inhibitors | 390,000 compounds, 1.2% hits; also: % is scaled to controls: 0 for no effect and ±100 for the full control effect
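Fluorescent replication assay: 50 nM final substrate added after a 15 min room-temperature compound preincubation with 10 nM enzyme. Signal taken at 0 min and again at 10 min.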
Pol kappa inh – DNA polymerase kappa (human) inhibition; purified Pol kappa, fluorescent DNA synthesis assay, 10 min; Potency, µM (top dose mostly 107 µM), inactives show at the highest dose activity, negative = inhibition, hits mostly inhibitors; 400,000 compounds, 0.53% hits; also: % is scaled to controls: 0 for no effect and ±100 for the full control effect
Target sequence (Q9UBT6 whole entry, looked up): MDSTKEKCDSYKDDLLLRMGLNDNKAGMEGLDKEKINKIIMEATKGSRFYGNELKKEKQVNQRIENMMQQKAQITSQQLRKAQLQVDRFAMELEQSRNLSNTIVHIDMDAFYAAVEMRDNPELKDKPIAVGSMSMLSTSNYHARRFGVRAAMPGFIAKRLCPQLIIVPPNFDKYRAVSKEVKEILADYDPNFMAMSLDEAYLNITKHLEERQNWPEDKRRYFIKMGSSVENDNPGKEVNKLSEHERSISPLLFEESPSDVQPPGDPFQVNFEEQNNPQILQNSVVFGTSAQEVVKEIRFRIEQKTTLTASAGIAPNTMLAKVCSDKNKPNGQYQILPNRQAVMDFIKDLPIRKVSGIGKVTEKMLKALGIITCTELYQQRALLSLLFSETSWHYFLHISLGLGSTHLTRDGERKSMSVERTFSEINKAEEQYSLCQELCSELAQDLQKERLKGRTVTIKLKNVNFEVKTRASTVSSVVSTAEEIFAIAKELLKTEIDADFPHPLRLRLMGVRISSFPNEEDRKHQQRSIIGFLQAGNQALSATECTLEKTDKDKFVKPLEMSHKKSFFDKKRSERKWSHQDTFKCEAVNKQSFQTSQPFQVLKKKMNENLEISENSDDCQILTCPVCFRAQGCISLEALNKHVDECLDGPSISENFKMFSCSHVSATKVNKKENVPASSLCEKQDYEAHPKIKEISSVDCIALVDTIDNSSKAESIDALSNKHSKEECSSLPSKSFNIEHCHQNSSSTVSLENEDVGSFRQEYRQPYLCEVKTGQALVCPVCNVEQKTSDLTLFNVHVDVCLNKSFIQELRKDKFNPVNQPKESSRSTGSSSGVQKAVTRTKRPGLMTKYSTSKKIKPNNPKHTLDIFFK
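Activity was followed as the change in fluorescence between reads at 0 and 10 min after starting the reaction with 50 nM substrate. Beforehand, 10 nM polymerase had been preincubated with compound for 15 min at room temperature.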
Pol iota inh – blocks human DNA polymerase iota activity | AID 588590 | Pol iota fluorescent replication assay, 10 min | Potency, µM (doses to about 115 µM), for the others: at the highest dose activity, negative = inhibition, usual class: inhibitors | 390,000 compounds, 1% hits | Q9UNA4
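Pol iota at 10 nM preincubated 15 min with compounds at room temperature; reaction started with fluorescent substrate, 50 nM final. Fluorescence read kinetically at 0 and 10 min; buffer-only wells as negative control.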
FEN1 inhibitor – human FEN1 inhibition; Potency, µM (highest dose often 114 µM), inactives show top-dose activity change, negative = inhibition, usual class: inhibitors; 390,000 compounds, 0.35% hits; Recombinant FEN1 flap cleavage, fluorescence, 15 min; also: % is scaled to controls: 0 for no effect and ±100 for the full control effect; nearly all actives have a fitted effect of over 65% in size
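Enzyme 10 nM, 15 min RT preincubation with compound; start with substrate 50 nM final; reads at 0 and 15 min; qHTS titration, four-parameter Hill fit.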
POLB inh – blocks human DNA polymerase beta activity; P06746; Pol beta primer extension/strand displacement, fluorescence kinetic; Potency, µM (highest dose often 114 µM), for inactives: at the highest dose activity change, negative = inhibition, usual class: inhibitors; 340,000 compounds, 1.3% hits; AID 485314; also: % is scaled to controls: 0 for no effect and ±100 for the full control effect
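Curves were derived by four-parameter Hill fits of normalized qHTS data. The kinetic fluorescent primer-extension read was taken at 0 and 10 min after 50 nM substrate, following a 15 min room-temperature preincubation of 10 nM enzyme with compounds.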
* marks the source's active call; other numbers are inactive results; i = inactive; ? = inconclusive; / = no result given; ! = not confirmed by another sample; [ ] = another dose, or the depositor's remark. Rows were chosen to be rich in hits. Some 2.4% of all compounds tested hit in one or more screens of this group. Calls follow the shape of the dose curve; as a rule, active = well fitted curve in the direction sought with a large enough effect; inconclusive = small, poorly fitted or top-dose-only effect, or another doubt; inactive = no such curve, though single readings can be large; an effect the other way counts as inactive or inconclusive. Potency is read from the fitted curve at half-maximal effect.

SMILES	PGK inhibitor	Pol eta inh	Pol kappa inh	Pol iota inh	FEN1 inhibitor	POLB inh
O=C(Cn1ncc2c3ccccc3n(Cc3cccc(Cl)c3)c2c1=O)N1CCCCCC1	7%	-20%	-25%	?	8%	25µM*
Cc1ccc(S(=O)(=O)N2CCN(c3nc(-c4ccncc4)nc4ccccc34)CC2)cc1	/	/	-10%	?	-7%	/
COc1cc(C=O)ccc1OCCOCCOc1c(C)cc(Cl)cc1Cl	2%	-12%	-5%	2%	-15%	10µM*
CCOc1cc(C(c2c(C)[nH][nH]c2=O)c2c(C)[nH][nH]c2=O)ccc1OCc1ccc([N+](=O)[O-])cc1	-7%	-15%	0%	?	-2%	0%
O=S(=O)(c1ccc(Oc2ccc(-c3nnco3)cc2)nc1)N1CCC(Cc2ccccc2)CC1	2%	45µM*	-15%	-6%	1%	?
Nc1ccc(O)c2c(=O)cc(-c3ccccc3Cl)oc12	-9%	-12%	-11%	-19%	-8%	22µM*
COc1cc2[nH]c(=S)nc(NC3CCCCCC3)c2cc1OC	i	-3%	-16%	-21%	45µM*	?
COc1ccc(N(CCN2C(=O)c3ccccc3C2=O)C(=O)c2cccc([N+](=O)[O-])c2)cc1	-2%	?	3%[60.1 µM]	-15%	-7%	0.16µM*
COc1ccc(OCCCn2c(CCNC(=O)C3CCCCC3)nc3ccccc32)cc1	/	/	-23%	-15%	5%	/
COC(=O)CCCC1=CC2=CC(=O)C(C)(OC(=O)c3cccs3)C(=O)C2=CN1Cc1ccco1 (configuration not stated)	7%	?	?	?	-1%	50µM*
Cc1nn(Cc2ccc(Cl)c(Cl)c2)c(C)c1NC(=O)c1cc(-c2ccco2)on1	2%	-4%	-24%	12%	2%	45µM*
CC(=O)c1ccc(OC(=O)c2nc(-c3ccccc3)oc2C)cc1	i	?	-15%	?	10%	50µM*
O=C(/C=C/c1ccco1)c1ccccc1O	-1%	-12%	3%	50%	9%	2%
CC[C@@H]1CN2CCc3cc(OC)c(OC)cc3[C@@H]2C[C@@H]1C[C@H]1NCCc2cc(OC)c(OC)cc21	/	/	-6%[19.4 µM]	/	/	/
C=CCn1c(=N)c(C(=O)NCCCOC)cc2c(=O)n3cccc(C)c3nc21	-10%	?	-6%	-11%	-11%	17%
CCCN1CNc2c(c(=O)[nH]c(=S)n2CCc2cc(OC)cc(OC)c2)C1	/	/	-20%	4%	0%	/
O=C(O)CCc1ccc(-c2ccc(Br)cc2)o1	i	-3%	?	40µM*	9%	28%
CCc1nnc(NS(=O)(=O)c2ccc(NC(=S)Nc3ccc(F)cc3)cc2)s1	-6%	-5%	-15%	-10%	5%	42%
CCCCCCCCN(CCCCCCCC)c1ccc(/C=C/c2ccnc3ccccc23)cc1	/	/	-6%	-11%	14%	/
COc1ccc(/C=C2/SC(=S)N(CC(=O)O)C2=O)cc1OCc1ccc(Cl)cc1	-25%	?	-4%	-1%	?	?
CS(=O)(=O)c1ccc2nc(NC(=O)c3ccc(=O)[nH]c3)sc2c1	-4%	50µM*	-17%	50µM*	-5%	-21%
CCN(CCCNC(=O)c1cc2cc3cc(C)ccc3nc2s1)c1cccc(C)c1	i	-19%	-7%[60.1 µM]	12%	-10%	-1%
N#CC1=C2SCN(C3CCCCC3)CN2C(=O)CC1c1ccc(Br)cc1 (configuration not stated)	-3%	?	-29%	20µM*	?	?
CC(Sc1nnc2ccc3ccccc3n12)C(=O)Nc1ccc(Cl)cc1 (configuration not stated)	i	-4%	1%	24%	20%	-1%
COc1ccc(CCNC(=O)c2cc(-c3ccc(C)c(C)c3)nc3ccccc23)cc1OC	-11%	-25%	-6%[60.1 µM]	5%	-6%	-1%
SMILES	PGK inhibitor	Pol eta inh	Pol kappa inh	Pol iota inh	FEN1 inhibitor	POLB inh
CC1CCN(C2=C(NS(=O)(=O)c3ccc(Br)cc3)C(=O)c3ccccc3C2=O)CC1	-10%	-12%	-17%	7.1µM*	?	35%
O=S(=O)(c1ccc2ccccc2c1)N1CCN(c2nc(-c3ccccc3)nc3ccccc23)CC1	/	/	-20%	11%	-8%	/
COc1cc(-c2nnc(SCCOc3cc(C)cc(C)c3)o2)cc(OC)c1OC	-1%	-19%	-11%	-18%	9%	50µM*
N#Cc1c(SCC(=O)Nc2cccc(C(F)(F)F)c2)sc2c(O)cc(=O)[nH]c12	?	20µM*	25µM*	?	25µM*	44%
Cc1c(Nc2cc(Cl)c3nonc3c2[N+](=O)[O-])c(=O)n(-c2ccccc2)n1C	1%	-14%	-15%	-41%	-1%	1%
CCN(CC)C(=O)c1cccc(NC(=O)CCc2nc3sc4c(c3c(=O)[nH]2)CCCC4)c1	-8%	-7%	-8%	?	4%	/
Fc1ccc(Nc2nc(SCc3cccc(F)c3)nc3ccccc23)cc1	-3%	-15%	-1%[60.1 µM]	16%	-9%	19%
Cc1nnc(SCC2=C(C(=O)O)N3C(=O)C(NC(=O)Cc4ccccc4)C3SC2)s1 (configuration not stated)	-17%	22µM*	?	?	-13%	/
N#C/C(=C\c1ccc(O)c(O)c1)C(=O)Nc1ccccc1	-10%	13µM*!	?	56µM*	?	-2%[57.1 µM]
COc1cc(/C=C(\C#N)C(=O)Nc2nnc(C(F)(F)F)s2)ccc1OCc1ccc(C(F)(F)F)cc1C(F)(F)F	/	/	6.7µM*	/	?	/
CC(NC(=O)/C(C#N)=C/c1ccc(OCC(=O)O)cc1)c1ccccc1 (configuration not stated)	-8%	18µM*	-17%	?	24%	-13%
S=c1[nH]nc(-c2cccc(Cl)c2)n1/N=C/c1ccco1	-5%	?	-22%	?	-6%	?
COc1ccc(CC2NCCC3=CC(=O)CCC32)cc1O (configuration not stated)	3%	1%	?	56µM*	-2%	/
O=C(CNC(=O)c1ccccc1)OCC(=O)c1cccc2ccccc12	/	/	-12%	?	-4%	/
COc1ccccc1NS(=O)(=O)c1cccc(C(=O)N/N=C/c2ccc(NC(C)=O)cc2)c1	-8%	-15%	-26%	50µM*	-8%	?
Cc1cc(C)cc(NS(=O)(=O)c2ccc(-c3cc(C)no3)cc2)c1	-5%	-28%	-12%	26%	3%	-23%
COc1ccc(C2C(C(C)=O)=C(C)N=c3s/c(=C\c4cc(C)n(C)c4C)c(=O)n32)c(OC)c1 (configuration not stated)	-4%	-24%	-12%	-8%	?	12%
CN(C)c1ccc(N=Nc2ccc(S(N)(=O)=O)cc2)cc1	-7%	?	-36%	20µM*	-6%	?
CSCCC(NS(=O)(=O)c1ccc2c(c1)oc(=O)n2C)C(=O)NCc1ccc(Cl)cc1 (configuration not stated)	-8%	-9%	-3%[60.1 µM]	-9%	-1%	-24%

Screening data as filed in PubChem.
